Values joined by “and” are separate entries in the source; they are usually repeats but may differ in a detail not shown here. Equal entries are not always repeated. Screen size: about 5,500 compounds; about 2,000 (36%) were called active. About 18% were inconclusive and are not listed. Rule as the data show it: active = normalized growth mostly below about 0.91 (no sharp cut-off); inconclusive = no clear call, values can overlap the other calls; inactive = mostly above about 0.92. The list shows a part of the results.
Assay: chemical genetic growth profiling, strain panel (AID 1159580);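 also: tested at 20 µM; growth read once vehicle control cultures reached saturation at 30 °C; 1 = growth at the plate median or of vehicle wells; lower values mean less growth of the strain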
Details: S. cerevisiae deletion strains, growth OD

Measured: normalized growth

Cc1ccccc1OCC(O)CO (centres undefined)
inactive: locus YAL013W, strain DEP1, stronger effect = lower value 1.02 | locus YAL021C, strain ccr4, stronger effect = lower value 0.971 | locus YAL026C, strain drs2, stronger effect = lower value 0.974 | locus YAL030W, strain snc1, stronger effect = lower value 0.967 | locus YBL061C, strain skt5, stronger effect = lower value 0.962 | locus YBR009C, strain hhf1, stronger effect = lower value 0.985 | locus YBR021W, strain FUR4, stronger effect = lower value 1.03 | locus YBR023C, strain chs3, stronger effect = lower value 0.964 | locus YBR171W, strain sec66, stronger effect = lower value 0.973 | locus YBR229C, strain ROT2, stronger effect = lower value 1.02 | locus YBR231C, strain swc5, stronger effect = lower value 0.98 | locus YBR279W, strain paf1, stronger effect = lower value 0.974 | locus YCL011C, strain gbp2, stronger effect = lower value 0.971 | locus YCL016C, strain dcc1, stronger effect = lower value 0.967 | locus YCL029C, strain bik1, stronger effect = lower value 0.998 | locus YCL061C, strain MRC1, stronger effect = lower value 0.993 | locus YCL069W, strain vba3, stronger effect = lower value 0.981 | locus YCR088W, strain abp1, stronger effect = lower value 0.969 | locus YDL005C, strain med2, stronger effect = lower value 0.976 | locus YDL035C, strain GPR1, stronger effect = lower value 1.03 | locus YDL040C, strain nat1, stronger effect = lower value 0.967 | locus YDL074C, strain BRE1, stronger effect = lower value 1.05 | locus YDL101C, strain DUN1, stronger effect = lower value 1.03 | locus YDL134C, strain PPH21, stronger effect = lower value 1.04 | locus YDL185W, strain tfp1, stronger effect = lower value 0.99 | locus YDL192W, strain arf1, stronger effect = lower value 0.991 | locus YDR001C, strain nth1, stronger effect = lower value 0.983 | locus YDR069C, strain doa4, stronger effect = lower value 0.966 | locus YDR101C, strain arx1, stronger effect = lower value 1 | locus YDR137W, strain rgp1, stronger effect = lower value 0.997 | locus YDR159W, strain sac3, stronger effect = lower value 0.977 | locus YDR162C, strain NBP2, stronger effect = lower value 1.02 | locus YDR195W, strain ref2 0.957 | locus YDR297W, strain sur2, stronger effect = lower value 0.978 | locus YDR318W, strain mcm21, stronger effect = lower value 1.01 | locus YDR334W, strain swr1, stronger effect = lower value 0.964 | locus YDR335W, strain msn5, stronger effect = lower value 0.988 | locus YDR388W, stronger effect = lower value 0.987 | locus YDR392W, strain spt3, stronger effect = lower value 0.981 | locus YDR502C, strain sam2, stronger effect = lower value 0.99 | locus YEL003W, strain gim4, stronger effect = lower value 0.97 | locus YEL037C, strain rad23, stronger effect = lower value 0.969 | locus YEL061C, strain CIN8 (second series), stronger effect = lower value 0.968 | locus YEL061C, strain CIN8, stronger effect = lower value 1.01 | locus YER015W, strain faa2, stronger effect = lower value 0.976 | locus YER016W, strain bim1, stronger effect = lower value 0.988 | locus YER110C, stronger effect = lower value 0.99 | locus YER111C, strain swi4, stronger effect = lower value 0.97 | locus YER155C, strain BEM2 (second series), stronger effect = lower value 0.969 | locus YER155C, strain BEM2, stronger effect = lower value 1.01 | locus YER167W, strain BCK2, stronger effect = lower value 1.01 | locus YFR010W, strain ubp6, stronger effect = lower value 0.972 | locus YGL078C, strain dbp3, stronger effect = lower value 1 | locus YGL086W, strain mad1, stronger effect = lower value 1.01 | locus YGL167C, strain pmr1, stronger effect = lower value 0.969 | locus YGL173C, strain kem1, stronger effect = lower value 0.969 | locus YGL227W, strain vid30, stronger effect = lower value 0.976 | locus YGL240W, strain doc1, stronger effect = lower value 0.971 | locus YGL248W, strain PDE1, stronger effect = lower value 1.03 | locus YGL253W, strain hxk2, stronger effect = lower value 0.971 | locus YGR135W, strain pre9, stronger effect = lower value 0.99 | locus YGR229C, strain SMI1, stronger effect = lower value 1.03 | locus YGR252W, strain gcn5, stronger effect = lower value 0.989 | locus YHR013C, strain ard1, stronger effect = lower value 0.965 | locus YHR027C, strain rpn1, stronger effect = lower value 0.969 | locus YHR030C, strain SLT2, stronger effect = lower value 1.01 and 0.978 | locus YHR079C, strain IRE1 (second series), stronger effect = lower value 0.992 | locus YHR079C, strain IRE1, stronger effect = lower value 0.973 | locus YHR094C, strain hxt1, stronger effect = lower value 0.986 | locus YHR129C, strain ARP1, stronger effect = lower value 1.02 | locus YHR142W, strain chs7, stronger effect = lower value 0.964 | locus YHR200W, strain rpn10, stronger effect = lower value 1 | locus YIL066C, strain RNR3, stronger effect = lower value 1.04 | locus YIL073C, strain SPO22, stronger effect = lower value 1.08 | locus YIL125W, strain kgd1, stronger effect = lower value 0.99 | locus YIR030C, strain dcg1, stronger effect = lower value 0.989 | locus YJL092W, strain hpr5, stronger effect = lower value 0.99 | locus YJL095W, strain BCK1 (second series), stronger effect = lower value 0.977 | locus YJL095W, strain BCK1, stronger effect = lower value 1.05 and 0.98 | locus YJL115W, strain asf1, stronger effect = lower value 0.977 | locus YJL129C, strain trk1, stronger effect = lower value 0.971 | locus YJL134W, strain LCB3, stronger effect = lower value 1.01 | locus YJL154C, strain vps35, stronger effect = lower value 0.973 | locus YJL164C, strain tpk1, stronger effect = lower value 0.969 | locus YJL166W, strain qcr8, stronger effect = lower value 0.978 | locus YJL168C, strain set2, stronger effect = lower value 0.991 | locus YJL187C, strain SWE1 (second series), stronger effect = lower value 1.03 | locus YJL187C, strain SWE1, stronger effect = lower value 0.979 | locus YJR043C, strain POL32, stronger effect = lower value 1.02
